The record followed here is PubChem BioAssay (Tox21).

Assay [1] is described as follows: qHTS RealTime-Glo MT Cell Viability Assay in HEK293 cells - 0 hour (AID 1224880). Note: top concentration of the series differs between compounds; nearly all actives have a fitted effect of over 45% in size. The procedure, abridged:
(§1)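 Luminescence readout at each listed time point; HEK293, 600 cells/well, RealTime-Glo MT reagent added with cells; compounds pinned (23 nL in DMSO) after 5 h at 37 C; continuous culture at 37 C.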
(In general: Quantitative high-throughput screening tests each substance at several concentrations.)

Assay [2] in a line: A CellTox Green Cytotoxicity Assay to monitor cytotoxicity in HEK293 cells - 32 hour (AID 1224881). Note: nearly all actives have a fitted effect of over 40% in size. The procedure, abridged: (§2)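 Read-out: fluorescence of a cell-impermeant cyanine dye staining DNA of dead cells, proportional to cytotoxicity. HEK293, 600 cells/well with reagent, compound (23 nL DMSO) added after 5 h; reads at 0, 8, 16, 24, 32, 40 h.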
The nature of assay [3]: A CellTox Green Cytotoxicity Assay to monitor cytotoxicity in HepG2 cells - 0 hour (AID 1224882). Note: nearly all actives have a fitted effect of over 35% in size. The procedure, abridged:
(§3)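 HepG2, 600 cells/well premixed w/ CellTox Green; 5 h settle, 37 C/5% CO2; pintool cpd add (DMSO); 37 C, 40 h; fluorescence read at 0, 8, 16, 24, 32, 40 h.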

Assay [4] is described as follows: A CellTox Green Cytotoxicity Assay to monitor cytotoxicity in HepG2 cells - 32 hour (AID 1224883). Note: nearly all actives have a fitted effect of over 50% in size. Note: potency is the fitted concentration of half-maximal effect. The gist of the method:
as §3

A short description of assay [5]: A CellTox Green Cytotoxicity Assay to monitor cytotoxicity in HEK293 cells - 8 hour (AID 1224884). Note: nearly all actives have a fitted effect of over 35% in size. The gist of the method:
as §2

Assay [6] can be described thus: qHTS RealTime-Glo MT Cell Viability Assay in HepG2 cells - 16 hour (AID 1224885). Note: nearly all actives have a fitted effect of over 50% in size. The gist of the method: (§4)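 Cells + NanoLuc/prosubstrate dispensed (600 cells/well) → 5 h at 37 C/5% CO2 → compounds in DMSO transferred → 40 h incubation at 37 C, luminescence read at 0, 8, 16, 24, 32, 40 h.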
Assay [7] is described as follows: qHTS RealTime-Glo MT Cell Viability Assay in HEK293 cells - 24 hour (AID 1224886). Note: top concentration of the series differs between compounds; nearly all actives have a fitted effect of over 50% in size. The gist of the method: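 Tox21 10K qHTS, HEK293, 600 cells/well, RealTime-Glo reagent co-dispensed with cells; 5 h preincubation, compound by pintool, 37 C, luminescence at 0–40 h.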
Assay [8] is described as follows: qHTS RealTime-Glo MT Cell Viability Assay in HEK293 cells - 8 hour (AID 1224887). Note: top concentration of the series differs between compounds; nearly all actives have a fitted effect of over 50% in size. The procedure, abridged: as §1
The nature of assay [9]: A CellTox Green Cytotoxicity Assay to monitor cytotoxicity in HEK293 cells - 16 hour (AID 1224888). Note: nearly all actives have a fitted effect of over 35% in size. The procedure, abridged:
as §2

Assay [10] is described as follows: qHTS RealTime-Glo MT Cell Viability Assay in HepG2 cells - 0 hour (AID 1224889). Note: nearly all actives have a fitted effect of over 50% in size. The procedure, abridged: as §4

Unmarked numbers belong to inactive results. Inconclusive results are not listed. Activity calls are given as the source filed them. Calls come from the whole dose curve; as a rule, active = well fitted curve in the direction sought with a large enough effect in the repeat runs; inconclusive = weak or mixed curves; inactive = no such curve, though single readings can be large; an effect the other way counts as inactive or inconclusive.
% is set by controls: 0 for no effect and ±100 for the full control effect.

As to `CC/C=C\CCOC(=O)C(C)C`, the compound was classed as inactive in assay [1] and in [6]. Besides, the Potency result in [2], in assay [3], in assay [4], in assay [5], in assay [7] and in assay [8] was “inactive” throughout. Also, the Potency result in assay [9] and in assay [10] was “inactive” each time.

For `Cc1c[nH]c(=S)[nH]c1=O`, the compound was called inactive in [1] and in assay [6]. For the same compound, the Potency result in assay [2], in assay [3], in assay [4], in assay [5], in [7] and in assay [8] was “inactive” in each case. Moreover, the Potency entry in assay [9] and in assay [10] was “inactive” throughout.

`CC(C)O`: the result in assay [1] and in assay [6] was inactive. For the same compound, the Potency result in [2], in assay [3], in [4], in assay [5], in assay [7] and in assay [8] was “inactive” in each case. The Potency result in assay [9] and in assay [10] was “inactive” each time.

For `C=O`, the call in [1] and in assay [6] was inactive. Besides, the Potency entry in assay [2], in assay [3], in assay [4], in [5], in assay [7] and in assay [9] was “inactive” each time. Also, the Potency entry in [10] is “inactive”.

Turning to `C[C@]12CCC(=O)C=C1CC[C@@H]1[C@@H]2CC[C@@]2(C)[C@H]1CC[C@]2(O)C(=O)CO`, the result in assay [1] and in assay [6] was inactive. Further, the Potency result in assay [2], in assay [3], in [4], in [5], in [8] and in assay [9] was “inactive” each time.

With `C=CC1CO1` (stereo not drawn), the result in assay [1] and in assay [6] was inactive. Moreover, the Potency result in assay [2], in assay [3], in [4], in assay [5], in [7] and in assay [8] was “inactive” in each case. Further, the Potency entry in assay [9] and in [10] was “inactive” each time.

Take `CCCCC1CCC(=O)O1` (stereo not drawn): the result in assay [1] and in assay [6] was inactive. Also, the Potency entry in assay [2], in assay [3], in assay [4], in assay [5], in assay [7] and in assay [8] was “inactive” each time. Further, the Potency entry in [9] and in [10] was “inactive” each time.

On to `COC(=O)C(C)O` (stereo not drawn), for which the result in [1] and in [6] was inactive. Moreover, the Potency entry in [2], in [3], in assay [4], in [5], in assay [7] and in [9] was “inactive” each time. In addition, the Potency result in assay [10] is “inactive”.

Take `OC[C@H]1O[C@@H](O[C@H]2[C@H](O)[C@@H](O)[C@H](O)O[C@@H]2CO)[C@H](O)[C@@H](O)[C@H]1O`: the call in [1] and in assay [6] was inactive. For the same compound, the Potency entry in [2], in assay [3], in assay [4], in assay [5], in assay [7] and in [9] was “inactive” each time. Also, in [10], the Potency entry was “inactive”.

As to `CCCCNC(=S)NCCCC`, the result in assay [1] and in assay [6] was inactive. The Potency result in assay [2], in assay [3], in [4], in [5], in assay [7] and in assay [9] was “inactive” in each case. For the same compound, in assay [10], the Potency entry was “inactive”.

With `Cc1c(N)cccc1N`, the compound was classed as inactive in assay [1] and in assay [6]. Moreover, the Potency result in [2], in assay [3], in assay [4], in assay [5], in assay [7] and in [9] was “inactive” each time. The Potency result in assay [10] was “inactive”.

Regarding `CCCCCCCCOC(=O)CCCCCCCCC(=O)OCCCCCCCC`, the call in assay [1] and in [6] was inactive. In addition, the Potency entry in assay [2], in assay [3], in assay [4], in assay [5], in assay [7] and in assay [9] was “inactive” in each case. The Potency entry in assay [10] was “inactive”.

For the compound `CN(C)CC[C@@H](c1ccc(Cl)cc1)c1ccccn1`, the compound was called inactive in [1] and in assay [6]. For the same compound, the Potency entry in assay [2], in assay [3], in [4], in assay [5], in assay [7] and in [8] was “inactive” in each case. Further, the Potency result in assay [9] and in assay [10] was “inactive” in each case.

For `CCC(=O)Nc1ccc(O)cc1`, the compound was classed as inactive in assay [1] and in [6]. Moreover, the Potency result in [2], in [3], in assay [4], in [5], in assay [7] and in [9] was “inactive” each time. For the same compound, in [10], the Potency entry was “inactive”.

For the compound `CCCNC(C)C(=O)Nc1c(C)csc1C(=O)OC` (stereo not drawn), the call in assay [1] and in assay [6] was inactive. Also, the Potency result in assay [2], in [3], in assay [4], in assay [5], in [7] and in [8] was “inactive” in each case. The Potency entry in assay [9] and in [10] was “inactive” each time.

Turning to `COC(=O)/C=C(/C)N`, the result in [1] and in [6] was inactive. The Potency result in assay [2], in [3], in [4], in [5], in assay [7] and in assay [8] was “inactive” each time. In addition, the Potency result in assay [10] is “inactive”.

With `O=C1CCCCCCCCCCC(=O)OCCO1`, the compound was classed as inactive in assay [1] and in assay [6]. Further, the Potency entry in assay [2], in [3], in assay [5], in [7], in [9] and in assay [10] was “inactive” each time. Further, in assay [4], the Potency is 24.5 µM (active).

On to `C[C@@H](N)C(=O)O`, for which the result in [1] and in assay [6] was inactive. In addition, the Potency entry in assay [2], in [3], in assay [4], in [5], in [7] and in assay [8] was “inactive” throughout. For the same compound, the Potency entry in [9] and in assay [10] was “inactive” in each case.

In the case of `Cc1cn([C@@H]2O[C@H](CO)[C@@H](O)[C@@H]2F)c(=O)[nH]c1=O`, the outcome in assay [1] and in assay [6] was inactive. For the same compound, the Potency entry in assay [2], in [3], in assay [4], in assay [5], in [7] and in assay [9] was “inactive” in each case. The Potency entry in assay [10] is “inactive”.

`CC1(C)C(=O)N(Cl)C(=O)N1Br`: the call in assay [1] and in [6] was inactive. Also, the Potency result in assay [2], in [3], in assay [4], in [5], in assay [7] and in assay [8] was “inactive” throughout. Further, the Potency result in assay [9] and in [10] was “inactive” throughout.

As for `CC(C)OC(C)C`, the outcome in assay [1] and in [6] was inactive. The Potency entry in [2], in [3], in [4], in [5], in assay [7] and in assay [8] was “inactive” each time. Besides, the Potency result in assay [9] and in assay [10] was “inactive” in each case.

As to `Cc1nnc(SCC2=C(C(=O)O)N3C(=O)[C@@H](NC(=O)Cn4cnnn4)[C@H]3SC2)s1`, the result in assay [1] and in assay [6] was inactive. Besides, the Potency entry in [2], in assay [3], in assay [4], in [5], in assay [7] and in assay [8] was “inactive” each time. In addition, the Potency result in assay [9] and in assay [10] was “inactive” each time.

On to `C/C(=N\O)[C@@H](C)NCC(C)(C)CN[C@H](C)/C(C)=N/O`, for which the call in assay [1] and in [6] was inactive. Further, the Potency result in assay [2], in assay [3], in [4], in assay [5], in [7] and in assay [8] was “inactive” each time. Also, the Potency entry in [9] and in assay [10] was “inactive” throughout.

With `NC(Cc1ccc(F)cc1)C(=O)O` (stereo not drawn), the activity change, negative = cytotoxicity in assay [1] was -1.64% [at 6.97 µM]; in assay [7], -0.156% [at 6.97 µM]; in assay [8], 1.39% [at 6.97 µM]; in assay [10], 18.9% [at 6.97 µM]. The cytotoxicity increase was 12.7% [at 6.97 µM] in assay [2], 8.52% [at 6.97 µM] in assay [4] and 17.5% [at 6.97 µM] in [5]. In addition, in assay [3], the cytotoxicity is -0.531% [at 6.97 µM]. For the same compound, the activity change, negative = cytotoxic in [6] was 2.23% [at 6.97 µM]. Also, the activity change in [9] is 17.7% [at 6.97 µM, active compounds read high].
